Data taken from PubChem BioAssay (NCI).
This is part of a sample that, as a whole, favours compounds with a hit. Of some 79,000 tested, about 15% had one in any assay. Unmarked numbers belong to inactive results. Calls of active or inactive are those of the source. Cut-off read from the data, not from the text of the source: active = growth inhibition above about 70%; inactive = the rest.

Legend:
[1] = NCI Yeast Anticancer Drug Screen. Data for the rad50 strain (AID 155);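 note: 0% = growth of vehicle-only cultures of the same strain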; details: S. cerevisiae rad50 strain growth inhibition, hits give high values
Summary of the method: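 Vehicle-treated cultures provide the reference for the growth inhibition reported for compound-exposed, repair-deficient yeast.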

[2] = NCI Yeast Anticancer Drug Screen. Data for the mec2-1 strain (AID 157); details: S. cerevisiae mec2-1 strain, hits give high values
Summary of the method: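 Readout is yeast growth inhibition, normalised to vehicle-treated controls, in the mec2-1 strain exposed to compound.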

[3] = NCI Yeast Anticancer Drug Screen. Data for the sgs1 mgt1 strain (AID 161);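 note: 0% = growth of cultures given vehicle only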; details: S. cerevisiae sgs1 mgt1 strain, hits give high values
Summary of the method: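 Yeast cells carrying a defined DNA-repair defect were exposed to test compounds. Growth inhibition was measured relative to vehicle-treated controls.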

[4] = NCI Yeast Anticancer Drug Screen. Data for the cln2 rad14 strain (AID 165);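 note: 0% = growth equal to vehicle treated cultures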; details: S. cerevisiae cln2 rad14 strain, hits give high values
Summary of the method: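 Relative to vehicle controls, growth inhibition of compound-treated cln2 rad14 yeast was recorded.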

[5] = NCI Yeast Anticancer Drug Screen. Data for the bub3 strain (AID 167); details: S. cerevisiae bub3 mutant strain, hits give high values
Summary of the method: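 Mutant yeast screening strain plus compound; vehicle-treated cultures serve as the 0% inhibition reference.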

[6] = NCI Yeast Anticancer Drug Screen. Data for the mlh1 rad18 strain (AID 175); details: S. cerevisiae mlh1 rad18 strain growth inhibition, hits give high values
Summary of the method: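 Test agents were incubated with a yeast strain of defined genotype (DNA damage repair defect). Inhibition of growth was derived by comparison with vehicle-exposed cultures.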

[7] = at 5.0 µM (retest, dose inferred, filed as 0.5)
[8] = at 50.0 µM (retest, dose inferred, filed as 5.0)

| SMILES | growth inhibition [1, 7] [%] | growth inhibition [1, 8] | growth inhibition ([1]; at 50.0 µM) | growth inhibition [2, 7] [%] | growth inhibition [2, 8] | growth inhibition ([2]; at 50.0 µM) | growth inhibition [3, 7] [%] | growth inhibition [3, 8] | growth inhibition ([3]; at 50.0 µM) | growth inhibition [4, 7] [%] | growth inhibition [4, 8] | growth inhibition ([4]; at 50.0 µM) | growth inhibition [5, 7] [%] | growth inhibition [5, 8] | growth inhibition ([5]; at 50.0 µM) | growth inhibition [6, 7] | growth inhibition [6, 8] | growth inhibition ([6]; at 50.0 µM) |
| --- | --- | --- | --- | --- | --- | --- | --- | --- | --- | --- | --- | --- | --- | --- | --- | --- | --- | --- |
| CCCCCCCCCCCCCCCCP(=O)([O-])OCC[N+](C)(C)C | -34 | 99% (active) | 80.8% (active) | -32 | 99% (active) | 87.3% (active) | 0 | 99% (active) | 89.2% (active) | -27 | 99% (active) | 89.5% (active) | -32 | 98% (active) | 88.5% (active) | -26% | 98% (active) | 91.5% (active) |
| c1ccc(-c2c[nH]c(-c3ccccc3)c2-c2ccccc2)cc1 | 1 | 90% (active) | 95.2% (active) | -13 | 93% (active) | 95.1% (active) | -15 | 94% (active) | 93.3% (active) | -4 | 80% (active) | 95% (active) | 7 | 92% (active) | 83.4% (active) | 18% | 94% (active) | 96.8% (active) |
| CC(C)(C)C(=O)OC(N)/C=C/c1ccccc1 (stereo not given) | 21 | 24% | 1.75% | 15 | 16% | -10.2% | 13 | -36% | 78.8% (active) | 14 | -52% | 36.7% | 7 | -24% | 82.7% (active) | 23% | 24% | -19.9% |
| COc1ccc(C2c3cc4c(cc3OC(O)(CO)C2C(=O)O)OCO4)cc1 (stereo not given) (tested in a mixture with another compound) | -6 | 86% (active) | 53.5% | -11 | 75% (active) | 81.3% (active) | -6 | 40% | 27.8% | -6 | 90% (active) | 37% | -18 | 95% (active) | 87% (active) | -8% | 89% (active) | 81.8% (active) |
| Nc1ccccc1-c1nc2c(ccc3ccccc32)[nH]1 | -1 | 10% | 79.7% (active) | -17 | -10% | 4.6% | -16 | -5% | 88.8% (active) | 8 | -10% | 24.6% | -3 | 2% | 62.3% | 0% | -18% | 80.5% (active) |
| O=Cc1ccc2ccc3ccccc3c2c1 | -8 | 85% (active) | 85.9% (active) | 8 | 66% | 41.4% | 6 | 56% | 79.1% (active) | -19 | 94% (active) | 21.2% | -27 | 95% (active) | 70.8% (active) | -7% | 93% (active) | 84.9% (active) |
| O=C(CC1Sc2ccccc2NC1=O)Nc1ccc([N+](=O)[O-])cc1[N+](=O)[O-] (stereo not given) | 30 | 81% (active) | 88% (active) | 25 | 89% (active) | 93.3% (active) | 51 | 98% (active) | 81.8% (active) | 34 | 62% | 28.9% | 36 | 97% (active) | 92% (active) | 51% | 96% (active) | 86.9% (active) |
| O=[N+]([O-])c1ccc(S(=O)(=O)C/C=C/CCl)c([N+](=O)[O-])c1 | 54 | 99% (active) | 99.2% (active) | 34 | 100% (active) | 99.6% (active) | 43 | 99% (active) | 99.5% (active) | 20 | 99% (active) | 99.5% (active) | 37 | 99% (active) | 99.4% (active) | 71% (active) | 99% (active) | 99.5% (active) |
| CC1CCC2(CC1)NC1=C(CC(C)CC1)C1=C2CC(C)CC1 (stereo not given) | 46 | 87% (active) | 3.8% | 28 | 85% (active) | -29.6% | -1 | 27% | -21.9% | 14 | 26% | 13.2% | -16 | 17% | -4.4% | 32% | 89% (active) | 10.4% |
| CCCCc1c(O)c(N=NC(=O)C[n+]2ccccc2)c2ccccc2c1O | -2 | 10% | 8.55% | -3 | 32% | 11.6% | 2 | 27% | 17.8% | 2 | -3% | 40.1% | -3 | -1% | 13.5% | -2% | 21% | 4.75% |
